Source: PubChem
Most compounds without a hit are left out; they make up all but 0.29% or so of the library.
GALK inhibitor: GALK (human) enzyme inhibition; Potency, µM (titrated, usually from 57.5 µM), for inactives: at the top dose activity, negative = inhibition, actives largely listed as inhibitors; AID 1347072; recombinant GALK, Kinase-Glo ATP luminescence, 1 h; 44,000 tested, under 10 active;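 also: plate controls were full GALK reaction for no effect and reaction lacking GALK for full effect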
Target sequence (P51570 whole entry, looked up): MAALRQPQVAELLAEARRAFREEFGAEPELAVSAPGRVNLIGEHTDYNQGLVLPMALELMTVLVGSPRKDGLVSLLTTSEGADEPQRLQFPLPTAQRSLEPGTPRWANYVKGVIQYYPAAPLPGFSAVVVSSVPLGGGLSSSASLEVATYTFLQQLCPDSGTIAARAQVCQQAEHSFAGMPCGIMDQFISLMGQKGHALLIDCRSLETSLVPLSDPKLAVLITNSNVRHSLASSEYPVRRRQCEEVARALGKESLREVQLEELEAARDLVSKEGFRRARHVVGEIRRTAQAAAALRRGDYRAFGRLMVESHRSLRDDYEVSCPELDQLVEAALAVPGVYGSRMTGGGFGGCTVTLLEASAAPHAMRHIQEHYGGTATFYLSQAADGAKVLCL
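Human GALK (5 nM) was incubated with 35 uM ATP and 100 uM galactose in 20 mM HEPES pH 8.0 with MgCl2, NaCl, DTT and BSA for 1 h at room temperature. Remaining ATP was measured by Kinase-Glo Plus luminescence.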
B2AR arrestin ag: ADRB2 beta-arrestin recruitment; P07550; 44,000 tested, under 10 active; AID 1347077; Potency, µM (top dose mostly 46.1 µM), actives largely listed as activators; HTLA Tango cells, beta-arrestin recruitment, luciferase luminescence, 18 h;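 also: potency is read from the fitted curve at half-maximal effect; 0% = DMSO and full agonism = EC100 isoproterenol or metaproterenol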
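Tango cells expressing recombinant beta2-AR and beta-arrestin were treated with compounds (up to 46 microM titration) in DMEM with 1% FBS for 18 hr at 37 degrees C. Beta-arrestin recruitment drove tTA-dependent luciferase, read by luminescence; curves were fitted and classed.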
GALC G270D up: galactocerebrosidase G270D activity enhancement, cell-based; Potency, µM (titrated, usually from 57.5 µM), actives largely listed as activators; 145M-Twi-hGALC-G270D cells (Twitcher mouse brain line with human GALC G270D), HMU-beta-Gal fluorescence, 48 h; AID 1159614; P54803; actives 0.1% (n = 45,000); also: potency is read from the fitted curve at half-maximal effect; 0% is about no effect; nearly all actives have a fitted effect of over 65% in size
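Fluorescence readout: HMU-β-gal cleavage by mutant GALC (0.1 mM final, citrate/phosphate pH 5.2 with 1 mg/mL taurocholate), stopped with carbonate/bicarbonate plus Triton X-100. Cells: murine Twitcher 145M-Twi expressing human G270D GALC; qHTS for activators.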
FH mod: Identification of activators of human fumarate hydratase by quantitative high-throughput screening. actives 0.22% (n = 54,000). Potency, µM (highest dose often 79.9 µM), for inactives: at the highest dose activity change, negative = inhibition, hits mostly inhibitors. Fumarate hydratase, mitochondrial (Homo sapiens), P07954. FH coupled MDH/diaphorase resazurin fluorescence, 15 min; also: potency is read from the fitted curve at half-maximal effect; % is scaled to controls: 0 for no effect and ±100 for the full control effect; the screen sought activators but most active calls are inhibition curves; nearly all actives have a fitted effect of over 45% in size
TSG101-PTAP inh: blocks PTAP binding to human TSG101, validation | Q99816 | Fluorescence polarization, FITC-PTAP peptide/Tsg101, 20 min | Potency, µM (titrated, usually from 115 µM), most hits filed as inhibitors | 44,000 tested, under 10 active; also: potency is read from the fitted curve at half-maximal effect; 0% is about no effect
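Compounds pinned into 10 uM Tsg101 binding domain, then 50 nM FITC-PTAP peptide added in pH 7.5 HEPES buffer; FP read after 20 min, room temperature. Total S+P intensity flags fluorescent compounds; active cut-off <25 µM, efficacy <60%.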
Active calls of the source: *; i = inactive; ? = inconclusive; . = no result given; ! = not active in a repeat; [ ] = dose if it differs, or a comment. Calls follow the shape of the dose curve; as a rule, active = well fitted curve in the direction sought with a large enough effect; inconclusive = small, poorly fitted or top-dose-only effect, or another doubt; inactive = no such curve, though single readings can be large; an effect the other way counts as inactive or inconclusive.

SMILES	GALK inhibitor	B2AR arrestin ag	GALC G270D up	FH mod	TSG101-PTAP inh
O=C(CCSc1nc(-c2ccco2)cc(C(F)(F)F)n1)Nc1cccc(O)c1	1%	i	22µM*	?	i
Cc1ccc(N)cc1O	.	.	i	20µM*	.
COc1cc(C2c3c(-c4cc(C)ccc4O)n[nH]c3C(=O)N2Cc2ccco2)cc(OC)c1OC (stereo not given)	-9%	?	i	22µM*	i
Oc1ccc(C2CNCc3sccc32)cc1O (stereo not given)	.	.	.	8.9µM*	.
Cc1nc([C@](C)(O)CO)sc1-c1cnc(N)c(O[C@H](C)c2cc(F)ccc2-n2nccn2)c1	.	.	.	2%	.
O=S(=O)(Nc1cccc(F)c1)c1ccc2[nH]c3c(c2c1)CCCCC3	-4%	i	i	35µM*	i
CCOc1ccc(CCNC(=O)c2ccc3c(c2)c(C)c(C)n3C)cc1	3%	i	i	16µM*	i
Cc1cc(Nc2cccc(C(F)(F)F)c2)nc2ccc(NC(=O)c3cncc(Br)c3)cc12	2%	i	i	32µM*	i
CC[C@H]1OC(=O)[C@H](C)[C@@H](O[C@H]2C[C@@](C)(OC)[C@@H](O)[C@H](C)O2)[C@H](C)[C@@H](O[C@@H]2O[C@H](C)C[C@H](N(C)C)[C@H]2O)[C@](C)(O)C[C@@H](C)/C(=N/OCOCCOC)[C@H](C)[C@@H](O)[C@]1(C)O	.	.	.	8%	.
O=C(/C=C/c1cccc(S(=O)(=O)Nc2ccccc2)c1)NO	.	.	.	3%[53.3 µM]	.
CCC(C)C(=O)OC12C(OC(C)=O)C(C)C3(O)C(C=C(CO)CC4(O)C(=O)C(C)=CC43)C1C2(C)C (stereo not given)	.	.	.	8%[53.3 µM]	.
N#C/C(=C\c1ccc(O)c(O)c1)C(=O)NCCc1ccccc1	.	.	.	32µM*	.
CCc1ccc(NC(=O)Nc2cn(C)c(=O)c3ccccc23)cc1	-2%	i	i	32µM*[activator]	i
CC1(C)CCCC2(C)C(CO)C3CCC2C31 (stereo not given)	.	.	.	15%	.
Brc1c(Br)c(Br)c2n[nH]nc2c1Br	.	.	.	32µM*	.
Cc1ccc(CCNC(=O)c2ccc3[nH]c(C)c(C)c3c2)cc1	0%	i	i	35µM*	i
C=CC1(C)CC=C2C(CCC3C(C)(C(=O)O)CCCC23C)C1 (stereo not given)	.	.	.	-17%	.
CCOc1ccc(CCNC(=O)c2ccc3[nH]c(C)c(C)c3c2)cc1	1%	i	i	?	i
CCOc1ccc(C(Nc2ccccn2)c2ccc3ccc(C)nc3c2O)cc1C (stereo not given)	.	.	.	1%	.
COc1cc2c(cc1OC)/C(=C/c1ccc(O)cc1)C(=O)N2	.	.	.	0%	.
Cc1onc(-c2ccccc2Cl)c1C(=O)N(C)c1ccc(Cl)cc1	.	.	.	0%	.
COc1ccc(-c2oc3ncnc(N)c3c2-c2ccc(NC(=O)Nc3cc(C(F)(F)F)ccc3F)cc2)cc1	.	.	.	1%	.
Nc1ccc(C(=O)O)c(O)c1	.	.	i	-7%[53.3 µM]	.
Cc1[nH]cnc1C1CCN(c2nc3cccc4c3n2CCC4=O)CC1	.	.	.	-1%	.
Cc1ccc(NC(=O)Nc2cn(C)c(=O)c3ccccc23)c(Cl)c1	1%	i	i	28µM*[activator]	i
SMILES	GALK inhibitor	B2AR arrestin ag	GALC G270D up	FH mod	TSG101-PTAP inh
CC(C)c1c2cc(-c3ccnc(NC4CCC(NC5CCOCC5)CC4)n3)ccc2nn1C (stereo not given)	.	.	.	-1%	.
O=C1NC(=O)C(=Cc2ccc(-c3ccc(F)cc3)o2)S1	.	.	.	-16%[53.3 µM]	.
O=c1c(O)c(-c2ccc(O)c(O)c2)oc2cc(O)ccc12	.	.	.	27µM*![activator]	.
O=C1NC(=O)/C(=C/c2ccc3c(c2)OCO3)S1	.	.	.	32µM*	.
CCc1cc(C(N)=O)ccc1-n1nc(C(C)C)c2c(-n3cnc(-c4cnn(C)c4)c3)ccnc21	.	.	.	3%	.
COc1cc(C2c3c(-c4c(C)cc(C)cc4O)n[nH]c3C(=O)N2Cc2ccco2)cc(OC)c1OC (stereo not given)	-9%	i	i	-8%	i
CCn1cc2nc(SCc3cccc(C)c3)n(CCc3ccccc3)c(=O)c2n1	2%	i	i	40µM*	i
Cc1cc(F)ccc1S(=O)(=O)Nc1cc2c(C(=O)O)c(C)oc2c2ccccc12	0%	i	i	16µM*	i
CC[C@]1(O)C[C@H]2CN(CCC3C(=Nc4ccccc43)[C@@](C(=O)OC)(c3cc4c(cc3OC)N(C)[C@H]3[C@@](O)(C(N)=O)[C@H](O)[C@]5(CC)C=CCN6CC[C@]43[C@@H]65)C2)C1 (stereo not given in full)	.	.	.	-3%	.
N#C/C(=C\c1ccc(-c2ccc(Br)cc2)o1)C(=O)Nc1ccccc1O	-1%	i	i	-1%	i
O=C1NC(=NCc2cccs2)S/C1=C/c1ccc2ncccc2c1	.	.	.	-7%	.
N#C/C(=C\c1ccc(-c2ccc(C(=O)O)cc2)o1)C(=O)Nc1ccccc1C(=O)O	?	i	i	14µM*	i
CCn1cc2nc(SCc3cccc(Cl)c3)n(Cc3ccc(C)cc3)c(=O)c2n1	5%	i	i	?	i
CCN(CC)S(=O)(=O)c1ccc2c(c1)c(=O)c(C(=O)NCc1ccccc1)cn2C	8%	i	i	-4%	i
CC(=O)N[C@@H](CC(C)C)C(=O)N[C@@H](CCC(=O)O)C(=O)N[C@@H](CCC(=O)O)C(=O)N[C@@H](CC(=O)O)C(=O)Nc1ccc2c(C(F)(F)F)cc(=O)oc2c1	.	.	.	9%	.
O=C(O)c1ccnc2cc(C(OCC3CCC(F)(F)CC3)c3ccccc3Cl)[nH]c12 (stereo not given)	.	.	.	1%	.
CCn1cc2nc(SCc3cccc(C(F)(F)F)c3)n(CCc3ccccc3)c(=O)c2n1	-2%	i	i	32µM*	i
Fc1ccc(C2CCNC[C@H]2COc2ccc3c(c2)OCO3)cc1 (stereo not given in full)	.	.	.	-9%	.
COc1cccc(NC(=O)/C(C#N)=C/c2ccc(-c3ccc(C)cc3)o2)c1	2%	i	i	-8%	40µM*
CC(=O)N[C@@H](CC(=O)O)C(=O)N[C@@H](CCC(=O)O)C(=O)N[C@H](C(=O)N[C@@H](CC(=O)O)C(=O)Nc1ccc2c(C)cc(=O)oc2c1)C(C)C	.	.	.	20µM*	.
COc1cccc(NCCC2(c3ccccc3)CC(C)(C)OC(C)(C)C2)c1	.	.	.	-25%	.
C=CC1(C)C=C2CC[C@H]3[C@@](C)(C(=O)O)CCC[C@]3(C)C2CC1 (stereo not given in full)	.	.	.	-2%[53.3 µM]	.
O=C(O)c1ccnc2cc(-c3nc4ccccc4n3CCN3CCCCC3)sc12	.	.	.	13µM*	.
